Assay results taken from PubChem BioAssay.

These compounds were tested against Neurogenic locus notch homolog protein 3 (Homo sapiens) (UniProt Q9UM47) (assay: NOTCH3 binders on small-molecule microarray, primary screen, biochemical, 635/667 nm fluorescence (AID 1096)). Settings: NOTCH3 binding, 635 nm fluorescence, higher = more signal.
Chain of Neurogenic locus notch homolog protein 3 (Homo sapiens) (Q9UM47 whole entry, looked up): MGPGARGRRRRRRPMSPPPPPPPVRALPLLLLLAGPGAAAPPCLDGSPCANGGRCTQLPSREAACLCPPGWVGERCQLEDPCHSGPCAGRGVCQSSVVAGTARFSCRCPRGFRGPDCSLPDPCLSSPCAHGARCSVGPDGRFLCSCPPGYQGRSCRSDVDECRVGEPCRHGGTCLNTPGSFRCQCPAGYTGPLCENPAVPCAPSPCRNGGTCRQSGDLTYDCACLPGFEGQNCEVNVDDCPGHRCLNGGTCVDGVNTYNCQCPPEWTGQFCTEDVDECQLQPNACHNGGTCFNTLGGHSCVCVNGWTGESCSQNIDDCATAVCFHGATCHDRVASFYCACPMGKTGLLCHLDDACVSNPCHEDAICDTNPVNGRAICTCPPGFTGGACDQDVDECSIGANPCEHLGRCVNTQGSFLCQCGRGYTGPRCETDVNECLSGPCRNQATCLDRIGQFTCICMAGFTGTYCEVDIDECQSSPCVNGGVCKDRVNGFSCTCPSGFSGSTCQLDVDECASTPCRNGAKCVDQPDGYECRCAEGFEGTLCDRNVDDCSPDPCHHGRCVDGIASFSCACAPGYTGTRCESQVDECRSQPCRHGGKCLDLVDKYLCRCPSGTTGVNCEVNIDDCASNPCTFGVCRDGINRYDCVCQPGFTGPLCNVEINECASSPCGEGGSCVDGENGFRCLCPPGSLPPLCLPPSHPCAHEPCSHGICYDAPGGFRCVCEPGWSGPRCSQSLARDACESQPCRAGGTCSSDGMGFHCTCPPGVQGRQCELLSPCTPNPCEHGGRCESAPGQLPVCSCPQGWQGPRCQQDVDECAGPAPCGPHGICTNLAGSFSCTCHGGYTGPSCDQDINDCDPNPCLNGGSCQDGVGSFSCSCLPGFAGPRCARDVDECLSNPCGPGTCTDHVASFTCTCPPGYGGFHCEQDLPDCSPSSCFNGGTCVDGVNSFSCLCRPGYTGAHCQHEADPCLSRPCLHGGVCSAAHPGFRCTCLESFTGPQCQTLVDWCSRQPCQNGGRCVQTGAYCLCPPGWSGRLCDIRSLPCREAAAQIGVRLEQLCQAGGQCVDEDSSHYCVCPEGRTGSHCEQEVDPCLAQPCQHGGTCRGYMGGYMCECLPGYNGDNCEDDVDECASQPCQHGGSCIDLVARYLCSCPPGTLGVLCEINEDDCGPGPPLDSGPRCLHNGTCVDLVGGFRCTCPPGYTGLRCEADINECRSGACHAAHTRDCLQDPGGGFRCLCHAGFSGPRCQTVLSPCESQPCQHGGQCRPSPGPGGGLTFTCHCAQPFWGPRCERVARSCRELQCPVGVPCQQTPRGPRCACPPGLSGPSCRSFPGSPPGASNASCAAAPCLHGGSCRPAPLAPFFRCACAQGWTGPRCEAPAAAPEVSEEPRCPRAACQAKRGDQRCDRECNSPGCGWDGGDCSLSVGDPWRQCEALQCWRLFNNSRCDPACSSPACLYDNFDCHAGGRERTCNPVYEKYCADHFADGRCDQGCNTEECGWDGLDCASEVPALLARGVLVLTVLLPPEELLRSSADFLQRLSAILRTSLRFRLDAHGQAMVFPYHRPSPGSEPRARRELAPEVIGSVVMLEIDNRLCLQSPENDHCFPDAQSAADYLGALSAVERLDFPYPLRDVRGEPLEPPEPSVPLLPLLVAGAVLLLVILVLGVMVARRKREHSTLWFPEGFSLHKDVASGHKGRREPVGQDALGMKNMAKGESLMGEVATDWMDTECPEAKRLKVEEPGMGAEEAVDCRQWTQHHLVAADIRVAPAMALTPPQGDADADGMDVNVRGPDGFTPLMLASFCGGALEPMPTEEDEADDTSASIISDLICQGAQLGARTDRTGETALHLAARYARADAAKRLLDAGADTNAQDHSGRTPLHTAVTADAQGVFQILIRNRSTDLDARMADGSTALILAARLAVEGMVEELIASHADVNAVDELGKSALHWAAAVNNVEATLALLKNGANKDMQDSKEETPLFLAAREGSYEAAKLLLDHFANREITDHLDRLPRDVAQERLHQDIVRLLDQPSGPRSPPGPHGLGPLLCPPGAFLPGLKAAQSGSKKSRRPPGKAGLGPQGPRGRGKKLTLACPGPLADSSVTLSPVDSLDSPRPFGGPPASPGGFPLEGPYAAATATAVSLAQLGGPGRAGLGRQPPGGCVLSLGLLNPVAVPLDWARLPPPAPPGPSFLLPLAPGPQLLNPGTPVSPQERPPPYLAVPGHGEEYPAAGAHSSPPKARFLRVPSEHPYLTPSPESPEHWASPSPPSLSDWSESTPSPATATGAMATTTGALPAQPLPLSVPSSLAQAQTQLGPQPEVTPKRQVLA

Going from `CCOC(=O)NN=C1C[C@@H](O)[C@@H](O)[C@@H]2[C@@H]3C(=O)N([C@@H](C)c4ccccc4)C(=O)[C@@H]3CC[C@@H]12` to `CCOC(=O)NN=C1C[C@@H](O)[C@@H](O)[C@@H]2[C@@H]3C(=O)N(Cc4ccccc4)C(=O)[C@@H]3CC[C@H]12`, the composite z-score falls from 0.954 to -0.0518.

First: COC(=O)[C@@H]1CC[C@H](C)[C@@H](c2ccc(C)cc2)N1C(=O)c1ccc(C=NO[C@@H](C)c2cn([C@H](CO)Cc3ccccc3)nn2)cc1
Second: COC(=O)[C@@H]1CC[C@H](C)[C@@H](c2ccc(C)cc2)N1C(=O)c1ccc(C=NO[C@H](C)c2cn([C@H](CO)Cc3ccccc3)nn2)cc1
The composite z-score of the first is higher: 1.1 for the first, 1.05 for the second.

Compared with `O=C1CCCC=C1C(O)CCOC(c1ccccc1)(c1ccccc1)c1ccccc1` (stereo not given), `COC(=O)[C@H](C)NC(=O)CCC1CC(OC(=O)NCc2cccc3ccccc23)CC2(CCCC(COC(=O)NCC(c3ccccc3)c3ccccc3)O2)O1` (stereo not given in full) is higher in composite z-score: 0.103 for the first, 1.09 for the second.

Compared with `COC(=O)CC=C[C@@H](C)[C@@H]1C=C[C@H](O)[C@@H](CO)O1`, `CO[C@H](C1CCCCC1)[C@H](C)C=CCC(=O)OCCCc1ccccc1` is lower in composite z-score: 0.601 for the first, -0.226 for the second.

Going from `C[C@@H](ON=C1[C@H]2CCn3c(=O)n(-c4ccccc4)c(=O)n3[C@H]2[C@H](O)[C@@H]2O[C@H]12)c1cn([C@@H]2COC[C@H]2O)nn1` to `C[C@@H](c1ccccc1)N1C(=O)[C@H]2[C@H]3[C@H](O)[C@H](O)CC(=NO[C@@H]4O[C@H](CO)[C@@H](O)[C@H](O)[C@H]4O)[C@@H]3CC[C@H]2C1=O`, the composite z-score falls from 0.72 to 0.372.

Compared with `CO[C@@H]1COC(=O)[C@H](CCSC)NC(=O)CC=C[C@@H](C)COC(=O)CCC[C@H]1C`, `C=COC[C@@H]1CN2[C@@H](CC[C@@H](C)[C@@H]2c2ccc(Br)cc2)C(=O)O1` is lower in composite z-score: 0.249 for the first, -0.906 for the second.

Going from `COc1cccc([C@@H]2Oc3ccc(OC)cc3C(=O)[C@H]2O)c1` to `COc1ccc(O[C@@H]2[C@H](O)CO[C@@H]2C=Cc2ccccc2)cc1`, the composite z-score falls from 0.415 to 0.0877.

Compared with `C=CC1=C[C@H](O)[C@@H]2O[C@@H]2C12OCCCO2`, `CCN1C(=O)[C@@H]2[C@H]3C(=CC[C@@H]2C1=O)C1(OCCCO1)[C@H]1O[C@H]1[C@H]3O` is higher in composite z-score: -0.239 for the first, 1.07 for the second.

First: COc1cc(O)c(C(=O)C=Cc2ccc3c(c2)OCO3)c(OC)c1
Second: COc1ccc(O[C@H]2C=C[C@@H](c3ccccc3)O[C@@H]2COC(=O)CCC(C)=NOC(C)CN2CCCc3nc(C)c(C)cc32)cc1 (stereo not given in full)
The composite z-score of the first is lower: 0.124 for the first, 1.01 for the second.

Compared with `CCOC(=O)[C@H](CC(C)C)NC(=O)CCC1CC(OC(=O)NCc2cccc3ccccc23)CC2(CCCC(COC(=O)NCC3CCCCC3)O2)O1` (stereo not given in full), `CCOC(=O)[C@H](CC(C)C)NC(=O)CCC1CC(OC(=O)NCc2cccc3ccccc23)CC2(CCCC(COC(=O)NCCC(C)C)O2)O1` (stereo not given in full) is lower in composite z-score: 0.818 for the first, 0.144 for the second.

First: Cc1cc2c(c(=O)o1)[C@@H](O)[C@H]1O[C@H]1C2=O
Second: O=C1[C@H]2[C@H]3[C@H](O)[C@H](O)CC(=NOC[C@@H](O)COCc4ccco4)[C@H]3CC[C@H]2C(=O)N1C[C@@H]1CCCO1
The composite z-score of the first is higher: 0.482 for the first, 0.28 for the second.

Going from `Cc1ccc(S(=O)(=O)NC(CCc2ccccc2)CC(=O)C(C)(C)C)cc1` (stereo not given) to `CCOC(=O)[C@H](Cc1ccccc1)NC(=O)CCC1CC(OC(=O)NCCc2ccc(F)cc2)CC2(CCCC(COC(=O)NCCc3ccccc3OC)O2)O1` (stereo not given in full), the composite z-score falls from 1.14 to 1.13.

Going from `CCOC(=O)[C@H](CC(C)C)NC(=O)CCC1CC(OC(=O)NCc2cccc3ccccc23)CC2(CCCC(COC(=O)NCCCN3CCCC3=O)O2)O1` (stereo not given in full) to `CC(C)=CCCC(C)=CCON=C1C[C@@H](O)[C@@H](O)[C@@H]2[C@@H]3C(=O)N(c4cccc(Oc5ccccc5)c4)C(=O)[C@@H]3CC[C@@H]12`, the composite z-score falls from 1.12 to 0.751.

Compared with `CC(=O)OC[C@H]1OC(ON=CC[C@@H]2C=C[C@H](OC(C)=O)[C@@H](COC(C)=O)O2)[C@H](OC(C)=O)[C@@H](OC(C)=O)[C@@H]1OC(C)=O` (stereo not given in full), `CC(C)=CCCC(C)=CCON=C1C[C@@H](O)[C@@H](O)[C@@H]2[C@@H]3C(=O)N(C(C)(C)C)C(=O)[C@@H]3CC[C@@H]12` is higher in composite z-score: 0.448 for the first, 0.605 for the second.

Compared with `C#CCCCON=C1C[C@@H](O)[C@@H](O)[C@@H]2[C@@H]3C(=O)N(CCC(=O)OCC)C(=O)[C@@H]3CC[C@H]12`, `C[C@H]1CC[C@H]2C(=O)O[C@H](COc3ccc(C(C)(C)C)cc3)CN2[C@@H]1c1ccc(Br)cc1` is lower in composite z-score: 1.1 for the first, -0.164 for the second.
